Hits are enriched below; roughly 7.9% of the tested compounds scored in any of these assays.
HT1080 IDH1KD tx: toxicity to HT-1080 IDH1 knockdown cells (counter line); 2% of 360,000 active; HT-1080 IDH1 knockdown viability, ATP luminescence, 48 h; Potency, µM (highest dose often 46.1 µM), actives largely listed as cytotoxic; AID 686971
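Assay cells: HT-1080 with IDH1 knockdown, 750 per well, RPMI/5% FBS. Exposure: 48 h at 37 °C following 2 h pre-incubation. Read: CellTiter-Glo luminescence; fitted concentration-response, curve class assigned.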
SW480 rerep: induces DNA re-replication in SW480 colon adenocarcinoma cells. SW480 DNA re-replication, Hoechst DNA content imaging, 48 h. Potency, µM (doses to about 46.1 µM), usual class: activators. 1.8% of 340,000 active; note: nearly all actives have a fitted effect of over 55% in size
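Hoechst fluorescence of nuclei (405 nm excitation, 500-530 nm emission) measured by plate-scanning imager after 48 hr compound exposure at 37 C; re-replication scored as increased number of nuclei with elevated intensity.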
MCF10A rerep: DNA re-replication induction in MCF 10a cells; MCF 10A DNA re-replication, Hoechst nuclear intensity, 48 h; Potency, µM (doses to about 46.1 µM), hits mostly activators; 2.9% of 350,000 active; AID 624296; note: nearly all actives have a fitted effect of over 50% in size
KB-V1 MDR tox: KB-V1 MDR subline cytotoxicity. KB-V1 MDR cells viability, CellTiter-Glo, 72 h. Potency, µM (titrated, usually from 46.1 µM), most hits filed as cytotoxic. 3.4% of 400,000 active. AID 1347076; note: nearly all actives have a fitted effect of over 60% in size
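Cytotoxicity via CellTiter-Glo luminescence after 72 h compound exposure at 37 degrees C. Cells: drug-selected KB-V1 line, DMEM phenol-red free plus 10% FBS. Compounds tested at multiple concentrations; normalized data fitted to concentration-effect curves.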
KB-3-1 cytotox: KB-3-1 parental cell cytotoxicity; 1.4% of 400,000 active; Potency, µM (highest dose often 46.1 µM), usual class: cytotoxic; AID 1347075; KB-3-1 viability, CellTiter-Glo ATP luminescence, 72 h; note: nearly all actives have a fitted effect of over 60% in size
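Cytotoxicity in the drug-sensitive parental line KB-3-1 was scored as loss of CellTiter-Glo luminescence following 72 h incubation with compound. Values come from curve fitting of normalized concentration-response data.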
HT1080-NT tox: kills 2HG-producing HT-1080-NT fibrosarcoma cells | Potency, µM (series often up to 46.1 µM), usual class: cytotoxic | HT-1080-NT fibrosarcoma viability, CellTiter-Glo ATP luminescence, 48 h | AID 686970 | 1.6% of 360,000 active;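 note: NT is the 2HG producing partner of a matched IDH1 knockdown line; nearly all actives have a fitted effect of over 55% in size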
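A 48-hour cytotoxicity screen used HT-1080-NT cells plated 2 hours before compound delivery. ATP-based CellTiter-Glo luminescence measured viability, normalized to DMSO and no-cell controls.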
A number is an active result; [ ] = dose if it differs, or a comment. Calls come from the whole dose curve; as a rule, active = well fitted curve in the direction sought with a large enough effect; inconclusive = small, poorly fitted or top-dose-only effect, or another doubt; inactive = no such curve, though single readings can be large; an effect the other way counts as inactive or inconclusive.

Screening CCSC(=S)c1c(C)[nH]n(-c2ccccc2)c1=O returned HT1080 IDH1KD tx inconclusive, SW480 rerep inactive, MCF10A rerep inactive, KB-V1 MDR tox inactive, KB-3-1 cytotox inconclusive and HT1080-NT tox inconclusive.
`O=C(CN(Cc1cccs1)C(=O)CN1C(=O)COc2ccccc21)NCc1ccco1` gave HT1080 IDH1KD tx inactive, SW480 rerep inactive, MCF10A rerep inactive, KB-V1 MDR tox 13µM, KB-3-1 cytotox inactive and HT1080-NT tox inactive.
`COc1cc(/C=N\NC(=O)c2ccc(Cn3nc([N+](=O)[O-])c(Cl)c3C)o2)ccc1O` gave HT1080 IDH1KD tx inactive, SW480 rerep inactive, MCF10A rerep inactive, KB-V1 MDR tox inactive, KB-3-1 cytotox inactive and HT1080-NT tox inactive.
Screening Cc1ccccc1-c1nc(CS(=O)(=O)CC(=O)NCCCc2ccccc2)c(C)o1 returned KB-V1 MDR tox inactive and KB-3-1 cytotox inactive.
`Cc1ccc(C(=C2C3C=CC2C2C(=O)NC(=O)C32)c2ccc(C)cc2)cc1` (stereo not given) gave HT1080 IDH1KD tx inconclusive, SW480 rerep inactive, MCF10A rerep inconclusive, KB-V1 MDR tox 15µM, KB-3-1 cytotox inconclusive and HT1080-NT tox inconclusive.
For CSc1ncnc2c1ncn2CCCNC1CCN(Cc2ccccc2)CC1 the results were HT1080 IDH1KD tx inactive, KB-V1 MDR tox inconclusive, KB-3-1 cytotox inactive and HT1080-NT tox inactive.
For CCOC(=O)c1sc2nc3c(cc2c1N)COC(C)(C)C3 the results were HT1080 IDH1KD tx inactive, SW480 rerep inactive[9.22 µM], MCF10A rerep inconclusive, KB-V1 MDR tox inactive, KB-3-1 cytotox inconclusive and HT1080-NT tox inactive.
`Cc1cccc(C)c1NC(=O)CN` gave HT1080 IDH1KD tx inactive, SW480 rerep 18µM, MCF10A rerep inactive, KB-V1 MDR tox inconclusive, KB-3-1 cytotox inactive and HT1080-NT tox inconclusive.
`C#Cc1cccc(Nc2nc(NCc3ccccc3OC)nc3ccsc23)c1` gave HT1080 IDH1KD tx inconclusive, KB-V1 MDR tox inconclusive, KB-3-1 cytotox inconclusive and HT1080-NT tox 20.6µM.
Screening Nc1nc(=S)c2[nH]c(=S)[nH]c2[nH]1 returned HT1080 IDH1KD tx inconclusive, SW480 rerep inconclusive, MCF10A rerep inconclusive, KB-V1 MDR tox inconclusive, KB-3-1 cytotox inconclusive and HT1080-NT tox inactive.
`O=C(CCl)Nc1cc(-c2ccccc2)nn1-c1ccccc1` gave HT1080 IDH1KD tx 1.6µM, SW480 rerep inconclusive, MCF10A rerep inconclusive, KB-V1 MDR tox 7.3µM, KB-3-1 cytotox inconclusive and HT1080-NT tox 5µM.
`CC(C)c1ccc(S(=O)(=O)/N=C2/C=C(Sc3ncn[nH]3)C(=O)c3ccccc32)cc1` gave HT1080 IDH1KD tx 4.61µM, SW480 rerep 10.3µM, MCF10A rerep 3.26µM, KB-V1 MDR tox inconclusive, KB-3-1 cytotox inactive and HT1080-NT tox 2.91µM.
For CCOc1ccccc1NC(=O)Cn1c(=O)n(-c2ccc(C)cc2)c(=O)c2c1cnn2C the results were KB-V1 MDR tox inactive and KB-3-1 cytotox inactive.
`CCCCSc1nnc(CNC(=O)C23CC4CC(CC(C4)C2)C3)n1Cc1ccccc1` gave HT1080 IDH1KD tx inactive, SW480 rerep inactive, MCF10A rerep inconclusive, KB-V1 MDR tox 2.6µM, KB-3-1 cytotox inconclusive and HT1080-NT tox inactive.
`O=C(c1cccc([N+](=O)[O-])c1)N1CCN(C/C=C/c2ccccc2)CC1` gave HT1080 IDH1KD tx inactive, SW480 rerep inactive, MCF10A rerep inactive, KB-V1 MDR tox inconclusive, KB-3-1 cytotox inactive and HT1080-NT tox inactive.
`Cc1ccc(S(=O)(=O)n2nc(C)cc2C)cc1` gave HT1080 IDH1KD tx inactive, SW480 rerep inactive, MCF10A rerep inconclusive, KB-V1 MDR tox inactive, KB-3-1 cytotox inactive and HT1080-NT tox inconclusive.
Screening CN1CCN(C(CNC(=O)C(=O)Nc2ccc(F)cc2F)c2ccc3c(c2)OCO3)CC1 (stereo not given) returned KB-V1 MDR tox inactive and KB-3-1 cytotox inactive.
CSc1ccc(-c2nnn(CC(=O)Nc3sc4c(c3C#N)CCC(C(C)(C)C)C4)n2)cc1 (stereo not given) was read as KB-V1 MDR tox inactive and KB-3-1 cytotox inactive.
For COc1cc(F)ccc1-c1csc(C(C)(O)c2ccccc2)n1 (stereo not given) the results were HT1080 IDH1KD tx inconclusive, KB-V1 MDR tox inactive, KB-3-1 cytotox inactive and HT1080-NT tox inconclusive.
`CCOc1ccc(NC(=O)c2sc3nc(N4CCOCC4)c4c(c3c2N)CC(C)(C)OC4)cc1` gave HT1080 IDH1KD tx inactive, SW480 rerep inactive, MCF10A rerep inactive, KB-V1 MDR tox inactive, KB-3-1 cytotox 7.3µM and HT1080-NT tox inactive.
For COc1ccc(C(=O)N2CCCc3ccccc32)cc1OC the results were HT1080 IDH1KD tx inactive, SW480 rerep inactive, MCF10A rerep inactive, KB-V1 MDR tox inactive, KB-3-1 cytotox inactive and HT1080-NT tox inactive.
`Cc1ccc(-c2nc3sc(C(N)=O)c(N)c3c3c2CCCC3)cc1` gave HT1080 IDH1KD tx inactive, SW480 rerep 16µM, MCF10A rerep 5.2µM, KB-V1 MDR tox inconclusive, KB-3-1 cytotox inactive and HT1080-NT tox inactive.
Screening OC(CNCC1(N2CCCCC2)CCCCC1)COc1ccc(Cl)cc1Cl (stereo not given) returned HT1080 IDH1KD tx 18.4µM, SW480 rerep inconclusive, MCF10A rerep inconclusive, KB-V1 MDR tox inconclusive, KB-3-1 cytotox inactive and HT1080-NT tox inconclusive.
Screening CC(OC(=O)c1c2c(nc3ccccc13)/C(=C\c1ccc3c(c1)OCO3)CCC2)C(=O)Nc1ccc(S(N)(=O)=O)cc1 (stereo not given) returned HT1080 IDH1KD tx inconclusive, SW480 rerep 21µM, MCF10A rerep 3.3µM, KB-V1 MDR tox inactive, KB-3-1 cytotox inactive and HT1080-NT tox inactive.
O=C(NCCOc1ccccc1)c1ccc2n[nH]nc2c1 was read as HT1080 IDH1KD tx inactive, SW480 rerep 4.6µM, MCF10A rerep inactive, KB-V1 MDR tox inconclusive, KB-3-1 cytotox inactive and HT1080-NT tox inactive.
Screening CC(C)(C)c1ccc(Oc2nc3ccccn3c(=O)c2/C=C(\C#N)c2nc3ccccc3[nH]2)cc1 returned KB-V1 MDR tox inactive and KB-3-1 cytotox inactive.
Screening CCn1c(=O)[nH]c(=O)c2c(N)c(C(=O)c3ccccc3OC)sc21 returned HT1080 IDH1KD tx inactive, SW480 rerep inactive, MCF10A rerep inactive, KB-V1 MDR tox 23.1µM, KB-3-1 cytotox inactive and HT1080-NT tox inactive.
CCOC(=O)C1CCCN(c2nc(C)nc3c2oc2ccccc23)C1 (stereo not given) was read as HT1080 IDH1KD tx inconclusive, SW480 rerep inactive, MCF10A rerep inactive, KB-V1 MDR tox 8.2µM, KB-3-1 cytotox inactive and HT1080-NT tox inconclusive.
For O=C(Nc1nc2c(s1)CCCC2)c1cccnc1 the results were HT1080 IDH1KD tx inactive, SW480 rerep inactive, MCF10A rerep inactive, KB-V1 MDR tox inconclusive, KB-3-1 cytotox inactive and HT1080-NT tox inactive[9.24 µM].
CC(C)c1ncc(CO)n1Cc1c(Cl)cccc1Cl was read as HT1080 IDH1KD tx inactive, KB-V1 MDR tox inactive, KB-3-1 cytotox inactive and HT1080-NT tox inactive.

High-throughput results as filed in PubChem BioAssay.
